From PubChem
NPSR antagonist – qHTS Assay for Antagonists of the Neuropeptide S Receptor: cAMP Signal Transduction; Q6W5P4; CHO-NPSR cells, cAMP TR-FRET, antagonist mode; Potency, µM (series often up to 38.3 µM), inactives show at the top dose activity change, negative = inhibition, most hits filed as inhibitors; 1% of 220,000 active; AID 1461, 2008; further: nearly all actives have a fitted effect of over 50% in size
Target sequence (Q6W5P4 whole entry, looked up): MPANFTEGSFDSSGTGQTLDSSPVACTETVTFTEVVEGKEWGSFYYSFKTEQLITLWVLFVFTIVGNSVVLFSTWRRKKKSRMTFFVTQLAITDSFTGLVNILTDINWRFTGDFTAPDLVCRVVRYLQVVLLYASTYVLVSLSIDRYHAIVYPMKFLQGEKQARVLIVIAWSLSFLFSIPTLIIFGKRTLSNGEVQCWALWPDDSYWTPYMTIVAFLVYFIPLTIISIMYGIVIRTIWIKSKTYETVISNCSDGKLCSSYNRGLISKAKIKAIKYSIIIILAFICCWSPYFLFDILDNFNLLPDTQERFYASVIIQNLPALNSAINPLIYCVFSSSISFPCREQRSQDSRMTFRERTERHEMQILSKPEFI
ALDH1A1 inh – qHTS Assay for Inhibitors of Aldehyde Dehydrogenase 1 (ALDH1A1). Aldehyde dehydrogenase 1A1 (Homo sapiens), P00352. Purified ALDH1A1, NADH fluorescence, propionaldehyde substrate. Potency, µM (highest dose often 75.3 µM), for the others: top-dose activity, negative = inhibition, actives largely listed as inhibitors. 7.3% of 220,000 active; active means well fitted inhibition curve with a large enough effect, not every such curve was filed as active; inconclusive means small, poorly fitted or top-dose-only effect, or another doubt; inactive means no such curve, though single readings can be large or run the other way;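 further: plate controls were no enzyme wells and a reference inhibitor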
Tau fibril FP – qHTS for Inhibitors of Tau Fibril Formation, Fluorescence Polarization | K18 P301L tau heparin fibrillization, Alexa594 FP, 6 h | AID 1468, 2008 | Potency, µM (series often up to 57.7 µM), for the others: at the highest dose activity, negative = inhibition, actives largely listed as inhibitors | 0.39% of 280,000 active; further: nearly all actives have a fitted effect of over 55% in size
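Read-out: fluorescence polarization of Alexa 594-labeled tau (0.24 uM), 555 nm excitation, 632 nm emission. Mixtures held 15 uM unlabeled K18 P301L, compound and 20 uM heparin, pH 7 acetate buffer, incubated 6 hr at 37 C.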
HPGD block – qHTS Assay for Inhibitors of HPGD (15-Hydroxyprostaglandin Dehydrogenase); 4.3% of 150,000 active; AID 894, 2007; Potency, µM, without a hit: at the highest dose activity change, negative = inhibition, usual class: inhibitors; 15-hydroxyprostaglandin dehydrogenase [NAD(+)] (Homo sapiens), P15428; purified HPGD, NADH fluorescence kinetic, PGE2 substrate; active means well fitted inhibition curve with a large enough effect, not every such curve was filed as active; inconclusive means small, poorly fitted or top-dose-only effect, or another doubt; inactive means no such curve, though single readings can be large or run the other way
Target sequence (P15428 whole entry, looked up): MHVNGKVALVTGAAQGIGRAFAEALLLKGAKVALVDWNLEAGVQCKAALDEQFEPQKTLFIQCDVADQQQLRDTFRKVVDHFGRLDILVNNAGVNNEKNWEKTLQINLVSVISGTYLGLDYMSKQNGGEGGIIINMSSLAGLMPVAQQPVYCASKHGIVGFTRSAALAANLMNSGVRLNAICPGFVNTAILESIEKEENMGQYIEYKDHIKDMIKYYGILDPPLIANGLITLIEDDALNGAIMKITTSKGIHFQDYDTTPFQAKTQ
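20 nM HPGD preincubated 15 min at room temperature with compound in 50 mM Tris-HCl pH 8, 0.01% Tween 20. Started with 1 mM NAD+ and 30 uM prostaglandin E2; NADH fluorescence (360/450 nm) read 5 times over 30-s intervals, last minus first.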
Tau ThT inhib – qHTS for Inhibitors of Tau Fibril Formation, Thioflavin T Binding | 2.1% of 270,000 active | AID 1460, 2008 | Potency, µM (series often up to 57.4 µM), inactives show at the highest dose activity, negative = inhibition, usual class: inhibitors | recombinant tau K18 P301L, heparin-induced fibrillization, ThT fluorescence; further: nearly all actives have a fitted effect of over 55% in size
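K18 P301L tau (15 uM + 0.24 uM Alexa 594-tagged), heparin 20 uM, NaOAc pH 7, 6 h 37 C; ThT 30 uM, 1 h RT, ex 450/em 510 nm.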
Tau fluor counter – Counterscreen qHTS for Inhibitors of Tau Fibril Formation, Fluorescence Polarization. tau K18 P301L (four-repeat tau fragment) Alexa594 fluorescence, heparin fibrillization. Potency, µM (series often up to 57.7 µM), for the others: at the highest dose activity change, negative = decrease. 0.93% of 280,000 active; further: nearly all actives have a fitted effect of over 55% in size
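Human K18 P301L tau (15 uM unlabeled plus 0.24 uM Alexa 594-labeled, final) in 100 mM sodium acetate pH 7 was mixed with compound and 20 uM heparin and incubated 6 hr at 37 C.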
The depositor's hits bear a star; [ ] = remark or other dose. The list is not random: actives were taken first. Their share in the collection is about 9.5%. Unless noted, the call rests on the fitted dose curve; in most records, active means well fitted curve in the direction sought with a large enough effect; inconclusive means small, poorly fitted or top-dose-only effect, or another doubt; inactive means no such curve, though single readings can be large; an effect the other way counts as inactive or inconclusive. Unless noted, on the % scale 0 is the no-effect control and ±100 the full control effect; potency means the concentration at half of the fitted maximal effect.

CC(C)C[C@H](NC(=O)c1[nH]cnc1C(=O)Nc1ccc(CNC(=O)OC(C)(C)C)cc1)C(=O)OC(C)(C)C was read as NPSR antagonist inconclusive, Tau fibril FP inconclusive, Tau ThT inhib 4% and Tau fluor counter inconclusive.
Screening C/C(=C\C(=O)O)C(=O)Nc1nccs1 returned NPSR antagonist -9%[46.1 µM], ALDH1A1 inh 3%, Tau fibril FP -14%, HPGD block -10%, Tau ThT inhib -10% and Tau fluor counter -5%.
Cc1nn(CC(O)c2ccccc2)c(C)c1Br (centres undefined) was read as NPSR antagonist -8%[46.1 µM], ALDH1A1 inh 18µM*, Tau fibril FP 2%, HPGD block -3%, Tau ThT inhib -11% and Tau fluor counter -7%.
Screening CC1(C)NC(=O)N(CCOCCOc2ccc3ccccc3c2Br)C1=O returned NPSR antagonist 4%[46.1 µM], ALDH1A1 inh -8%, Tau fibril FP 11%, HPGD block -25%, Tau ThT inhib -14% and Tau fluor counter -18%.
For O=C(NCc1ccccc1)C1=C[C@@H](c2coc3ccccc3c2=O)C[C@@H](OCc2ccc(CO)cc2)O1 the results were NPSR antagonist 45%, ALDH1A1 inh 7.9µM*, Tau fibril FP 1%, Tau ThT inhib inconclusive and Tau fluor counter -23%.
COc1ccc(Cc2nn3c(-c4ccccc4OC)nnc3s2)cc1 was read as NPSR antagonist inconclusive, ALDH1A1 inh 11µM*, Tau fibril FP 1%, HPGD block 28µM*, Tau ThT inhib -24% and Tau fluor counter -7%.
Screening Nc1nc(Nc2ccccc2)nc2c1ncn2[C@@H]1O[C@H](CO)[C@H](O)[C@H]1O returned NPSR antagonist -21%[46.1 µM], ALDH1A1 inh -7%, Tau fibril FP -9%, HPGD block -12%, Tau ThT inhib -12% and Tau fluor counter -19%.
Screening O=C(Nc1cccc(C(F)(F)F)c1)c1ccc2nc(-c3ccco3)c(-c3ccco3)nc2c1 returned NPSR antagonist 3%[46.1 µM], ALDH1A1 inh 0.4µM*, Tau fibril FP inconclusive, HPGD block inconclusive, Tau ThT inhib 14µM* and Tau fluor counter 16µM*[quencher].
For O=C(Cn1c(=O)n(Cc2nc(-c3ccccc3)no2)c(=O)c2ccccc21)Nc1cccc(Cl)c1 the results were Tau fibril FP 28µM*, Tau ThT inhib inconclusive and Tau fluor counter -27%.
For CCOc1ccccc1NS(=O)(=O)c1ccc2[nH]c3c(c2c1)CCCCC3 the results were Tau fibril FP -8%, Tau ThT inhib 4% and Tau fluor counter inconclusive.
For CCN(CC)C(=O)c1sc2nc(-c3cccs3)cc(-c3cccs3)c2c1N the results were NPSR antagonist inconclusive, ALDH1A1 inh 20µM*, Tau fibril FP -5%, Tau ThT inhib inconclusive and Tau fluor counter inconclusive.
`CCn1c(C)c(C)c2cc(C(=O)NCCCN3CCCCC3C)ccc21` (centres undefined) gave Tau fibril FP 5%, Tau ThT inhib -5% and Tau fluor counter 6%.
Screening CC1CCCCN1S(=O)(=O)c1ccc(NC(=O)CSc2nnnn2C)cc1 (centres undefined) returned NPSR antagonist -4%[46.1 µM], ALDH1A1 inh 22µM*, Tau fibril FP -12%, HPGD block -30%, Tau ThT inhib -1% and Tau fluor counter -6%.
Screening CCOC(=O)C1=C(N)n2c(s/c(=C\c3cccs3)c2=O)=C(C(=O)OCC)C1c1cccs1 (centres undefined) returned NPSR antagonist inconclusive, ALDH1A1 inh -3%, Tau fibril FP 0%, HPGD block -8%, Tau ThT inhib -11% and Tau fluor counter -8%.
`CC(=O)OCCCNc1cc(Sc2nc3ccccc3s2)c2nonc2c1[N+](=O)[O-]` gave NPSR antagonist inconclusive, ALDH1A1 inh 11µM*, Tau fibril FP 0%, HPGD block 2.5µM*, Tau ThT inhib inconclusive and Tau fluor counter inconclusive.
For N#CC1=C(S)N(c2ccccc2)C(c2ccc(-c3ccccc3Cl)o2)NC1=O (centres undefined) the results were NPSR antagonist -47%, ALDH1A1 inh inconclusive, Tau fibril FP inconclusive, HPGD block -26%, Tau ThT inhib inconclusive and Tau fluor counter inconclusive.
Cc1ccc(O)c(NC2=C(Cl)C(=O)N(Cc3ccccc3)C2=O)c1 was read as NPSR antagonist -35%, ALDH1A1 inh 2.8µM*, Tau fibril FP inconclusive, Tau ThT inhib 13µM* and Tau fluor counter inconclusive.
`CCCn1c2ccccc2c2nnc(SCC(=O)OC)nc21` gave NPSR antagonist -10%[46.1 µM], ALDH1A1 inh 14µM*, Tau fibril FP 7%, Tau ThT inhib 0% and Tau fluor counter -4%.
`C(=C\c1ccccc1)/CSc1nnc(-c2ccncc2)n1Cc1ccco1` gave NPSR antagonist 6%[7.67 µM], ALDH1A1 inh inconclusive, Tau fibril FP 6%, HPGD block -19%, Tau ThT inhib -10% and Tau fluor counter 2%.
Screening O=C(Nc1ccc(F)c([N+](=O)[O-])c1)C(=O)c1c(O)[nH]c2ccccc12 returned NPSR antagonist -30%, ALDH1A1 inh 13µM*, Tau fibril FP -4%, Tau ThT inhib inconclusive and Tau fluor counter -16%.
For Cc1ccc(NC(=O)c2scc3c2CCCC3)cc1 the results were NPSR antagonist -26%, ALDH1A1 inh -11%, Tau fibril FP -7%, HPGD block -8%, Tau ThT inhib inconclusive and Tau fluor counter inconclusive.
CCOC(=O)N1CCN(C(=O)CN(c2cccc(C)c2)S(=O)(=O)c2ccc(C)cc2)CC1 was read as NPSR antagonist -23%[46.1 µM], ALDH1A1 inh inconclusive, Tau fibril FP -4%, HPGD block -3%, Tau ThT inhib -6% and Tau fluor counter -8%.
`Cc1[nH]c2ccccc2c1C(=O)COC(=O)C1CC(=O)N(Cc2ccco2)C1` (centres undefined) gave NPSR antagonist -2%[46.1 µM], ALDH1A1 inh inconclusive, Tau fibril FP 7%, HPGD block -10%, Tau ThT inhib -6% and Tau fluor counter -5%.
For COc1ccc(NS(=O)(=O)c2cc(OC)ccc2NC(=O)c2cc(C)oc2C)cc1 the results were NPSR antagonist -3%[46.1 µM], ALDH1A1 inh 3.2µM*, Tau fibril FP inconclusive, HPGD block -19%, Tau ThT inhib inconclusive and Tau fluor counter inconclusive.
